Reference: ChEMBL document CHEMBL3988442, “University of Dundee, Small-Polar-MMV Screening Library” (2021)
For part of these data: Potency and affinity values are given separately.

How the values were obtained:
Set-up in all cases: scale not given: direction of the effect not stated beside the values
[1] = target: Protein translocase subunit SecA (Escherichia coli (strain K12)) (UniProt P10408); assay: Assay to Identify E. coli SecA ATPase Inhibitors; type: functional; conditions: 30 µM
[2] = target: T1, Ubiquitin-activating enzyme e1, putative (Leishmania donovani (strain BPK282A1)) (UniProt E9BSI1); assay: Leishmania donovani Ubiquitin Activating Enzyme (LdE1); type: functional; conditions: 30 µM
T1 sequence (whole entry): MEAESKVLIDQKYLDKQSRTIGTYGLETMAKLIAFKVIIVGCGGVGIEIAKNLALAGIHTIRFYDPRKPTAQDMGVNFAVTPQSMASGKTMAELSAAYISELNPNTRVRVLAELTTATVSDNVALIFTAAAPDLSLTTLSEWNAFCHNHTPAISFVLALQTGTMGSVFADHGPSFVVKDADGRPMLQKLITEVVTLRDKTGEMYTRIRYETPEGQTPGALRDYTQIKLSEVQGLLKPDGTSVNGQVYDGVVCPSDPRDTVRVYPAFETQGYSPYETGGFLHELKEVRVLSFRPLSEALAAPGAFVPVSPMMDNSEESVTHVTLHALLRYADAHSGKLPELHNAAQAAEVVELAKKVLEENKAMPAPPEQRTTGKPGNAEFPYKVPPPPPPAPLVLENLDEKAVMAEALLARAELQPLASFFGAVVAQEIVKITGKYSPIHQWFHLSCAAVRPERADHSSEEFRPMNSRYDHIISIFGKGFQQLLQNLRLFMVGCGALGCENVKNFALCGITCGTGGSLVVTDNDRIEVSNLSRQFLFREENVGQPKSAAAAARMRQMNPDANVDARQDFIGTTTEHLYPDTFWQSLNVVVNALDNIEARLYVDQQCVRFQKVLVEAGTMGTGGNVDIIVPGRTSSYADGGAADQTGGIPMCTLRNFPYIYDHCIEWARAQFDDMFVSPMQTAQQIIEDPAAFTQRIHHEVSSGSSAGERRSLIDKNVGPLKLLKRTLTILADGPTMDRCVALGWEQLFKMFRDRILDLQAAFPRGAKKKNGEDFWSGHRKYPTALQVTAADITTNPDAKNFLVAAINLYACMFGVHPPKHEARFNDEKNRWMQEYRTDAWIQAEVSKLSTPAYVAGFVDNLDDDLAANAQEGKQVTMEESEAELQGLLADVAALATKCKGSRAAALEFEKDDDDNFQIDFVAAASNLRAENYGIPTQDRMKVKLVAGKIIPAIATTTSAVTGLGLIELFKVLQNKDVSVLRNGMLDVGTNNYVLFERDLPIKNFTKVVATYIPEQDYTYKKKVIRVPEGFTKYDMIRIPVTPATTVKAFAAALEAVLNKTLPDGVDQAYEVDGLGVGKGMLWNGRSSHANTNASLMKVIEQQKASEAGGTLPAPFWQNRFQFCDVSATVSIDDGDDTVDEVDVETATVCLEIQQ

[3] = target: Sialic acid-binding Ig-like lectin 9 (Homo sapiens) (UniProt Q9Y336); assay: Hs-Siglec9 ALPHAscreen SOP 20170721; conditions: 10 µM
Trypanosoma cruzi = assay: Trypanosoma cruzi phosphomannomutase and mannose-1-phosphate guanylyltransferase assay; type: functional; conditions: 10 µM
[4] = target: T2, Arginase-2, mitochondrial (Homo sapiens) (UniProt P78540); assay: in vitro enzyme assay to detect the production of urea directly proportional to the activity of Arginase II; type: functional; conditions: 33.3 µM; note: in the data most compounds retested in dose-response had high values
T2 sequence (whole entry): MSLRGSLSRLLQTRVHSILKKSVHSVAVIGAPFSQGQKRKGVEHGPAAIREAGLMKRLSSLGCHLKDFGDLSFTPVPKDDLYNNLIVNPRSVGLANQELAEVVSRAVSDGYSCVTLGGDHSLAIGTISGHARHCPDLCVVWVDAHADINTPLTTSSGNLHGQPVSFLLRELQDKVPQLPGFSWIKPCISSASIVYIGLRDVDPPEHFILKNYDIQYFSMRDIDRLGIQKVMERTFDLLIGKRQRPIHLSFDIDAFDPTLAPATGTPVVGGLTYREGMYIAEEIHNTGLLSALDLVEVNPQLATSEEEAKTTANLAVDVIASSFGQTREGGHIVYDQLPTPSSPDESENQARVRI

[5] = target: T3, Proteasome subunit beta (Trypanosoma cruzi) (UniProt O96673); assay: Trypanosoma cruzi proteasome chymotrypsin-like activity (TcProtChymo) assay.; note: in the data most compounds retested in dose-response had high values; type: functional; conditions: 9.37 µM
T3 sequence (whole entry): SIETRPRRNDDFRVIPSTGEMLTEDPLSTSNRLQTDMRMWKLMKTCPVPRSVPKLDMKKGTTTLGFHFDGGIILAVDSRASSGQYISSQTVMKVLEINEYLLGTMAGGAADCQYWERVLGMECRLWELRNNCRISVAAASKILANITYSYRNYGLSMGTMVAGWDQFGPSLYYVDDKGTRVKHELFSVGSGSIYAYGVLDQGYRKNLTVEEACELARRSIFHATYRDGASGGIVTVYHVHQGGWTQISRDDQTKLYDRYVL

Homo sapiens = species on record: Homo sapiens; assay: To identify inhibition of the IFN signalling (Jak-Stat) pathway via expression of an eGFP reporter gene under the control of an IFN-stimulated response element (ISRE) containing MxA promoter.; type: functional; conditions: 30 µM
[6] = target: T4, Tyrosyl-tRNA synthetase, putative (Trypanosoma cruzi (strain CL Brener)) (UniProt Q4DSP6); assay: Trypanosoma cruzi tyrosyl tRNA synthetase (TcYRS) _High Tyrosine SOP; type: functional; conditions: 30 µM; note: in the data most compounds retested in dose-response had high values
T4 sequence (whole entry): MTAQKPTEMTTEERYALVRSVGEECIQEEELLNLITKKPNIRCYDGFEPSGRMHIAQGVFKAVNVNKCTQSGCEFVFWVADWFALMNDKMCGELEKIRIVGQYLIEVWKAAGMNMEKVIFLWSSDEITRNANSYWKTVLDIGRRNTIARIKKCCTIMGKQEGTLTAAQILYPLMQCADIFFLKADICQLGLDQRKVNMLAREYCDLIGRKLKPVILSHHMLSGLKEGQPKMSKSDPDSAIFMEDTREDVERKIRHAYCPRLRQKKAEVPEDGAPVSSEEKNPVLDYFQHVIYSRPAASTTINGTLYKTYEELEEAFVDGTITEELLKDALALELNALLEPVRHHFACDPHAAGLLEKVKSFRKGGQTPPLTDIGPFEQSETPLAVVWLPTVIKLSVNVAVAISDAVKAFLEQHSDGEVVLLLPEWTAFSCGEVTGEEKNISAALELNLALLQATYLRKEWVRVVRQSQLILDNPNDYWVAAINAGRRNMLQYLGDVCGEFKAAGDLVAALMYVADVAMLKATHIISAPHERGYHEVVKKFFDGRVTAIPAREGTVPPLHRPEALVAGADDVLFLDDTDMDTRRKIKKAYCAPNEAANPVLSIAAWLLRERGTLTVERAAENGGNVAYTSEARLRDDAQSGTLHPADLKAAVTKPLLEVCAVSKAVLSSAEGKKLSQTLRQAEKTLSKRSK

[7] = target: T4, Tyrosyl-tRNA synthetase, putative (Trypanosoma cruzi (strain CL Brener)); assay: Trypanosoma cruzi tyrosyl tRNA synthetase (TcYRS) SOP; type: functional; conditions: 30 µM
[8] = target: Chromo domain-containing protein 1 (Saccharomyces cerevisiae (strain ATCC 204508 / S288c) (Baker's yeast)) (UniProt P32657); assay: ScCHD-1 Enzyme Inhibition Assay; type: functional; conditions: 30 µM; note: in the data most compounds retested in dose-response had high values
Chromo domain-containing protein 1 (Saccharomyces cerevisiae (strain ATCC 204508 / S288c) (Baker's yeast)), sequence (P32657 whole entry, the tested form may be a part): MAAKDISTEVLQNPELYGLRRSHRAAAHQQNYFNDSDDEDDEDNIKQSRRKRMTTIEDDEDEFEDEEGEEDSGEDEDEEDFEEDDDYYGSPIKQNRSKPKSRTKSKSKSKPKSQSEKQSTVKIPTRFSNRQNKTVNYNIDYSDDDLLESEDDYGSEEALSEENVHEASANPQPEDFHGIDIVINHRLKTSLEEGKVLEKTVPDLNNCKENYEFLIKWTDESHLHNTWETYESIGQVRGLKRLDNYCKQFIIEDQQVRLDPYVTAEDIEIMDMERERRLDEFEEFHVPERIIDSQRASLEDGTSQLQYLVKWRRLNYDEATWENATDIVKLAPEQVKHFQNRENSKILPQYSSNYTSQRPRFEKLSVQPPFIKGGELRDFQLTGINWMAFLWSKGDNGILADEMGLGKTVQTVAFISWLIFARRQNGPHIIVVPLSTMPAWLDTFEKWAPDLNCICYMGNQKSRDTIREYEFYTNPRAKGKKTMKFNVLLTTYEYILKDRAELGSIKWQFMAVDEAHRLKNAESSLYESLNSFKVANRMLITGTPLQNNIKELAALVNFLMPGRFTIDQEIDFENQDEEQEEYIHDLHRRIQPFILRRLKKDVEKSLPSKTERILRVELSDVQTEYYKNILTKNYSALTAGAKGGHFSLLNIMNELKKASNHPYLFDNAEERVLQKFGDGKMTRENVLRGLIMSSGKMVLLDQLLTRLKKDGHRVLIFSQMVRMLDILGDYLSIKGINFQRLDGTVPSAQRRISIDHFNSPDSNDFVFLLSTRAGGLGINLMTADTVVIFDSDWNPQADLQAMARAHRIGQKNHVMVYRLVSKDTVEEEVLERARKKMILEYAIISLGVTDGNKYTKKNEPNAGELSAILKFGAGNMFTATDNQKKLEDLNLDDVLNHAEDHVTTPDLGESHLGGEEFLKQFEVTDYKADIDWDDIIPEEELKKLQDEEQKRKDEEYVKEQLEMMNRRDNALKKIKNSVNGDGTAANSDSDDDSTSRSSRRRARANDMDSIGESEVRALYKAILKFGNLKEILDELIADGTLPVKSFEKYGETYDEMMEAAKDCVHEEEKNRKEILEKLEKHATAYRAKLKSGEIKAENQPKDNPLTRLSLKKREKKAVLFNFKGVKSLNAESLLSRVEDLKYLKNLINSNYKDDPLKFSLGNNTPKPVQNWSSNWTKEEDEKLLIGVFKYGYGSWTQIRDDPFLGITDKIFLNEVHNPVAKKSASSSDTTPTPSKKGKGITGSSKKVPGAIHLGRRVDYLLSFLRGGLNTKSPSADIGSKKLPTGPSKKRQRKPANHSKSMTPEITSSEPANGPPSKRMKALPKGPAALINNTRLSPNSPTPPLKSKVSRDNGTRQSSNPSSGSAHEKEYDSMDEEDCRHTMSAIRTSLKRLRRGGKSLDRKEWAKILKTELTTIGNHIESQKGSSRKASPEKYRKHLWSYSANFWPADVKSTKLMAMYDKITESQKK

Protein translocase subunit SecA (Escherichia coli (strain K12)), sequence (P10408 whole entry): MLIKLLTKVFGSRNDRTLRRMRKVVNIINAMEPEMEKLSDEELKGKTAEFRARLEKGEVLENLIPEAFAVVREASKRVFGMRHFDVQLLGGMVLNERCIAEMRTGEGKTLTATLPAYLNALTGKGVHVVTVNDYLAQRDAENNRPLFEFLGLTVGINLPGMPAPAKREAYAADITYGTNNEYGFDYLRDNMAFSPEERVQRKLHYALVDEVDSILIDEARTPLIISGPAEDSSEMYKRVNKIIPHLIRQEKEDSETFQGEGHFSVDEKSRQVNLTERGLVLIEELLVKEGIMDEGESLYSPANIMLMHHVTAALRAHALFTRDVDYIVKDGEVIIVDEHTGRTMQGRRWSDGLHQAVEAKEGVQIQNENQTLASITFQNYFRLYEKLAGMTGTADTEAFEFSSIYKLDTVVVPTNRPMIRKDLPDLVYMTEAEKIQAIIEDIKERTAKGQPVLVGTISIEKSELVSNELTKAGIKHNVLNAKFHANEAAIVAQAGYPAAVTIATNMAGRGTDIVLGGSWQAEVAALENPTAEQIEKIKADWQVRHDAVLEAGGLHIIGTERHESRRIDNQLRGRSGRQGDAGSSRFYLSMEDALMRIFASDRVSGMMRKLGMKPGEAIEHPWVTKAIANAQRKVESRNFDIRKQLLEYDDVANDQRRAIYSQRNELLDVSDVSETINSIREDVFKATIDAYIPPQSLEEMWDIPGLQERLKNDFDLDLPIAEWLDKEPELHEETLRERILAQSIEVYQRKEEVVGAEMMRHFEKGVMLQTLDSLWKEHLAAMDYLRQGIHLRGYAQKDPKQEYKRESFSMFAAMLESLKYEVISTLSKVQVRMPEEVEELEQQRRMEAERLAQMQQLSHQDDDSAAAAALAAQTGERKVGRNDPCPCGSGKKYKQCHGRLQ
Sialic acid-binding Ig-like lectin 9 (Homo sapiens), sequence (Q9Y336 whole entry): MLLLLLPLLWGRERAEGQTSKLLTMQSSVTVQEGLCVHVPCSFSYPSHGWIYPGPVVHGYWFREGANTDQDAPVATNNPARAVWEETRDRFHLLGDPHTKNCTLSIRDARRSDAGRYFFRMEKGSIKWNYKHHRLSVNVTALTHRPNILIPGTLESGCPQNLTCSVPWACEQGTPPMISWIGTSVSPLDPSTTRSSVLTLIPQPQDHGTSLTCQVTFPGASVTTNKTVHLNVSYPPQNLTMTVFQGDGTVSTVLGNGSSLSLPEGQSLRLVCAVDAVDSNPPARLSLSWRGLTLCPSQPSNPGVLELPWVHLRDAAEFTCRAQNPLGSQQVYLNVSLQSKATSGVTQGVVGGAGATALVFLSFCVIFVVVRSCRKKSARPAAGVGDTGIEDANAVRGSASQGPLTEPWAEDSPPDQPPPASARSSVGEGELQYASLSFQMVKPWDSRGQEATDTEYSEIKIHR

Structure (SMILES) | Percent Effect [1] [%] | Percent Effect [2] [%] | Percent Effect [3] [%] | Percent Effect (Trypanosoma cruzi) [%] | Percent Effect [4] [%] | Percent Effect [5] [%] | Percent Effect (Homo sapiens) [%] | Percent Effect [6] [%] | Percent Effect [7] [%] | Percent Effect [8] [%]
Cc1ccc(C(=O)N2Cc3c(CN4CCCCC4)nn(C)c3C2)cc1C | -5.88 | -1.3 | -4.75 | -3.02 | -4.86 | 17.9 | -26.6 | -11.1 | -12.8 | -3.91
O=C1C(NCc2nnc3n2CCCC3)CCCN1c1cccc(F)c1 (stereo not given) | 0.699 | 10.3 | -12.3 | -1.6 | 6.56 | 16.8 | 19.1 | 10.1 | 13.2 | -2.66
CCn1cnnc1CNC(=O)N1CCC(C(=O)NC)CC1 | -5.88 | 5.33 | 0.795 | -4.42 | -2.66 | 1.78 | 10.8 | -0.526 | 2.56 | -6.68
CC1CCCCN1Cc1ccc(-c2ccccc2C(=O)O)cc1 (stereo not given) | -1.02 | 4 | 1.22 | -4.73 | 0.443 | 7.39 | 12.3 | 2.12 | 2.5 | -21.8
Cc1nc(C)n(CC2CN(CCCOc3ccccc3C)CCO2)n1 (stereo not given) | -2.1 | -2.67 | -2.65 | 1.61 | 2.66 | 0.763 | 7.57 | -0.526 | -7.69 | -5.97
Cc1cnn(CCNCc2nnc(C3CC3)o2)c1 | 2.37 | 26 | -7.5 | 0.746 | -8.4 | 16 | 32.1 | 6.86 | 28.2 | -8.53
CC(C(=O)Nc1ncccn1)N1CCCN(c2nccs2)CC1 (stereo not given) | -0.557 | 15.4 | -8.35 | -7.04 | 2.05 | 14.8 | 22.9 | 4.31 | 1.21 | -2.28
Cc1csc(N2CCCN(C(=O)c3cnns3)CC2)n1 | -2.47 | -2.67 | -0.659 | -0.803 | -1.33 | -0.255 | -0.448 | 0.526 | 0 | 4.48
CN(C)Cc1ccc(C2CCCCN2C(=O)c2cccc(CO)n2)cc1 (stereo not given) | -5.85 | 13.5 | 26.3 | 9.8 | 23.4 | 9.25 | 8.84 | 6.92 | 14.6 | 80.3
CC(c1nc(C2CC2)no1)N1CCN(Cc2cccc(C#N)c2)CC1 (stereo not given) | -5.05 | 15.4 | -15.7 | 5.35 | -4.1 | 10.5 | 3.36 | 3.35 | 20.5 | -0.399
COc1ccc(S(N)(=O)=O)cc1C(=O)N(C)Cc1cc(C)on1 | 1.97 | 20.5 | -20.8 | 1.41 | -2.87 | 16 | 15.7 | 1.44 | 18.1 | -7.04
CN1CCC/C1=N\S(=O)(=O)c1ccc(NC(=O)c2ccc(F)cc2)cc1 | 1.02 | 26 | 3.66 | 6.34 | 28.5 | 9.82 | 14.2 | 5.88 | 28.2 | -9.94
Cc1cccn2cc(CC(=O)N3CCCC(n4cncn4)C3)nc12 (stereo not given) | -0.27 | 17.9 | -8.4 | 6.1 | 5.74 | 15.6 | 17.2 | 3.35 | 22.9 | -6
CN1CC(c2ccccc2)CC12CCN(C(=O)c1c(Cl)cnn1C)CC2 (stereo not given) | -3.22 | 5.41 | 9.49 | 8.05 | 10.8 | 10.3 | -5.06 | 5.85 | 14.6 | -3.11
OC(CNCCn1cccn1)c1ccc(F)c(F)c1 (stereo not given) | 1.48 | 16 | -2.24 | 2.81 | 1.33 | 19.8 | 18.7 | 4.74 | 12.8 | -8.38
Cn1cc(CN2CCC3(CCCN3S(C)(=O)=O)CC2)cn1 | -3.77 | -1.3 | -1.55 | -5.36 | -0.81 | 1.15 | 1.96 | -2.63 | -25.6 | -1.37
CN1CCN(CC2CC2)C(=O)c2cnc(N3CC[C@@H](O)C3)nc21 | -3.96 | 0 | -4.48 | -3.21 | -4.43 | 3.99 | -1.63 | -2.63 | -7.69 | -9.27
CCC(NC(=O)CC(F)(F)F)c1ccccc1OCC(=O)N1CCCC1 (stereo not given) | -0.84 | 15.4 | -4.51 | -0.845 | 0 | 13.4 | -7.93 | 7.18 | 20.5 | -2.48
Cc1cncc(C(=O)N2Cc3ccccc3C3(CCN(C)CC3)C2)c1 | 0.817 | 1.3 | -5.76 | -4.38 | 4.05 | 3.09 | -17 | -2.63 | -15.4 | -3.41
Cc1cc(CN2CCCC2Cn2cncn2)no1 (stereo not given) | -4.42 | 17.9 | -10.5 | 11.9 | -2.05 | 17 | 0.869 | 3.35 | 20.5 | -10.5
CN(C)c1cc(C(=O)N2CCCC(n3cccn3)C2)ccn1 (stereo not given) | -2.71 | 5.13 | 3.76 | 1.97 | 3.69 | 2.47 | 18.3 | -4.31 | 18.1 | -3.29
Cc1nc(C)n(CC2CCCN2Cc2ccn(-c3ccccc3)n2)n1 (stereo not given) | 0.0578 | -20.8 | 13.8 | 0.933 | -4.3 | 4.04 | 3.86 | 4.9 | 16.5 | -7.02
CC(=O)N1CCC2(CCN(C(=O)c3ccc(Cl)c(C(F)(F)F)c3)CC2)C1 | -7.31 | 6.49 | 5.74 | 0.292 | -0.405 | 7.5 | -12.1 | 6.84 | 7.69 | 3.63
Cn1ncc(NCc2cccc(COC(C)(C)C)c2)c(Cl)c1=O | -2.67 | 8 | 4.11 | 1.81 | 5.32 | 3.31 | 49.3 | 2.63 | 10.3 | -8.54
CN(C)C[C@H]1OC[C@@H]2CCN(S(=O)(=O)c3ccccc3)C[C@@H]21 | -7.48 | 3.9 | 9.94 | -4.58 | -5.26 | 7.33 | 5.69 | -2.63 | -5.13 | -2.54
CCc1nccn1C1CCCN(C(=O)c2csc(NC(C)=O)n2)C1 (stereo not given) | -3.11 | 15.6 | 14.2 | -2.98 | 0.205 | 8.95 | -1.12 | 4.9 | 11.8 | -7.02
CCN(Cc1cccc2c1OCO2)C(=O)C(C)c1cccnc1 (stereo not given) | -0.831 | 7.79 | 4.03 | 5.78 | 8.4 | -0.702 | 4.49 | 3.92 | 11.8 | -5.71
